Compounds with a hit are over-represented: about 4.1% of the library has one in this group of screens.
DAX1 inh-1: inhibitors of DAX1 repression of SF-1 activated StAR promoter. AID 652010. HEK293T StAR-luciferase reporter, SF-1/DAX-1 repression relief. inhibition, % at 6.8 µM. 370,000 tested, 1.1% active;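 active = inhibition above the mean over all tested compounds plus 3 SD, cut at about 3.6% in these data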;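 note: 0% = DAX-1 cells with DMSO and 100% = cells lacking DAX-1 with DMSO; higher inhibition means more luminescence from relief of DAX-1 repression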
hcDAF12 agonist: H. contortus DAF-12 activation, primary screen; 370,000 tested, 1.4% active; activation, % at 6.8 µM; HEK293 hcDAF-12 lit1-tk-luc reporter, luminescence; 0% DMSO, 100% Δ7-dafachronic acid;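 active = activation above the mean of all tested compounds plus 3 SD, cut at about 5.5% in these data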;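 note: 100% = response to 3 µM Δ7-dafachronic acid high control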
ssDAF-12 act: S. stercoralis DAF-12 activation, primary screen. HEK293 ssDAF-12/GRIP1 lit1-tk-luc reporter, luminescence; % of 3 µM dafachronic acid response. activation, % at 6.8 µM. 370,000 tested, 1% active. AID 652126;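 active = activation above the mean over all tested compounds plus 3 SD, cut at about 0.9% in these data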;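 note: 0% = DMSO-only wells and 100% = 3 µM delta7-dafachronic acid wells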
DAX1 inh-2: NR0B1 (DAX1) inhibition; P51843; HEK293 Gal4-DAX1 luciferase reporter, luminescence; inhibition, % at 6.75 µM; 340,000 tested, 0.99% active; AID 504766;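 active = inhibition above the mean over all tested compounds plus 3 SD, cut at about 4.2% in these data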;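 note: 0% = DAX1-transfected cells with DMSO and 100% = empty-vector control cells with DMSO; inhibition shows as a rise in luminescence from relieved DAX1 repression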
Target sequence (P51843 207-470 limits assumed): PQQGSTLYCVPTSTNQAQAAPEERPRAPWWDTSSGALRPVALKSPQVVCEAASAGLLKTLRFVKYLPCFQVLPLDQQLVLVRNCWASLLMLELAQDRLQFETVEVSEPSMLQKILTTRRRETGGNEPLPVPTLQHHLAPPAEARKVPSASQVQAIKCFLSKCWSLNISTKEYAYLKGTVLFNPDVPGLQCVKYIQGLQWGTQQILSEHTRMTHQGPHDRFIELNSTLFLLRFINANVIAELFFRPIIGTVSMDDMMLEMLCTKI
hgDAF-12 ag: hgDAF-12 agonism, primary luciferase screen | HEK293 GAL4-hgDAF12 UAS-luciferase reporter, agonist luminescence; normalized to butyrate control | activation, % at 6.8 µM | 370,000 tested, 1.8% active | AID 687014;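 active = activation above a cutoff set at the mean of all screened compounds plus 3 SD, cut at about 10% in these data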;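 note: 0% = DMSO wells and 100% = sodium butyrate wells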
Numbers without * were called inactive; . = no result given.

SMILES | DAX1 inh-1 | hcDAF12 agonist | ssDAF-12 act | DAX1 inh-2 | hgDAF-12 ag
O=c1c2ccccc2nc2ccc(NCc3cccs3)nn12 | 2 | 2 | -1 | 4.7* | 6
COc1ccc(C(=O)Nc2ccc3ccccc3c2)cc1 | 3 | 5.8* | 1 | -6 | 10
O=C(NCc1cccs1)c1cc(-c2ccccc2)nc2ccccc12 | -1 | -2 | -2 | -1 | -4
Cc1ccc2nc(SCC(=O)c3ccc(O)cc3O)[nH]c2c1 | 2 | 5 | 0 | 3 | 11*
COc1ccccc1N1CCN(/N=C/c2ccc([N+](=O)[O-])cc2)CC1 | 0 | 0 | -1 | 3 | 4
Clc1ccc(C=Cc2ccccn2)cc1 | 3 | 6 | 1 | 3 | 13*
CCC1(c2ccc(Cl)cc2)NC(=S)N(c2ccc(C)cc2)N1 (centres undefined) | 1 | 6.2* | 1 | 0 | 11*
CC(c1ccccc1)c1nnc(NC(=O)Nc2ccccc2)s1 (centres undefined) | 1 | -1 | -1 | -1 | 3
Cc1nc2sc3c(c2c(=O)o1)CCCC3 | 0 | 5 | 1.0* | 0 | -1
CN(C)c1ccc(-c2ccccc2)nn1 | 3.8* | 3 | 0 | 1 | 8
CCOC(=O)Nc1ccc2c(c1)N(C(=O)CCN1CCN3CCCC3C1)c1ccccc1CC2 (centres undefined) | 1 | 0 | -1 | -2 | 1
Cc1cc(C)n(-c2cc(C(C)(C)C)nc3c(-c4ccccc4)cnn23)n1 | 3 | 3 | 0 | 5.2* | 11*
Cc1ccccc1NC(=O)Nc1cc(-c2ccccc2)nn1C | 0 | 1 | -1 | 6.6* | 1
CCCCCCC12C(=Cc3cc4c(cc31)OCCO4)c1cc(OC)c(OC)cc1C(CC(=O)NCc1ccccc1)N2C(=O)OC (centres undefined) | -1 | -1 | -1 | . | 1
Cc1ccc2c(c1)Oc1ccc(NC(=O)CCl)cc1C(=O)N2 | -4 | -6 | -1 | -4 | -12
O=C(c1cc2cc(Cl)ccc2oc1=O)N1CCCCCCC1 | 0 | 2 | -1 | 4.5* | 0
O=[N+]([O-])c1cc(C=Nc2ccc3ccccc3c2)ccc1Br | 1 | 2 | 1.2* | 1 | 5
COCCN1C(=O)N[C@@H](c2ccccc2)[C@H](C(=O)OC)[C@H]1C | 0 | -2 | -1 | -1 | 1
CCn1c(SCC(=O)Nc2cccc(NC(C)=O)c2)nc2c([nH]c3ccccc32)c1=O | -2 | 1 | 1.1* | 0 | 4
CC(=NNC(=S)N1CC2CCC(CC2)C1)c1ccncn1 | -3 | -2 | -1 | -4 | -3
COc1ccc(C)cc1N(C(=O)c1ccccc1)c1nc2ccccc2s1 | 0 | 4 | 0 | 0 | 1
Cc1cccc(Cc2nnc(CCC(=O)N(C)CCc3ccccc3)o2)c1 | 2 | 4 | -1 | 2 | 12*
O=C(CN1C(=O)c2ccccc2S1(=O)=O)NC1CCCCCC1 | 0 | 1 | -1 | 6.2* | 13*
CCn1cc(C(=O)N2CCc3ccccc32)c(=O)c2cc(S(=O)(=O)N3CCOCC3)ccc21 | 0 | 5.9* | 0 | -1 | 4
COc1cccc(C#Cc2c(CO)[nH]c3ccccc23)c1 | 0 | 6.2* | 1 | 0 | 1
SMILES | DAX1 inh-1 | hcDAF12 agonist | ssDAF-12 act | DAX1 inh-2 | hgDAF-12 ag
CC(C(=O)N1CCc2ccccc21)N1CCN(S(=O)(=O)c2cccc(C(F)(F)F)c2)CC1 (centres undefined) | 0 | 0 | -1 | 1 | 0
O=C(Cc1cccc(F)c1)Nc1ccc2c(c1)CCC2 | 0 | -1 | -1 | -1 | 4
O=C(Nc1ccc(Cl)cc1)c1ccncc1 | 0 | -1 | 0 | 0 | 2
Cc1cccc(CNC(=O)NC2CCCCN(Cc3cccc(Cl)c3)C2=O)c1 (centres undefined) | -2 | -4 | -2 | . | -2
CCOC(=O)[C@@]12CCCC3=C1N(CCC3)C(=O)[C@H]2CC(=O)N1CCC(c2ccccc2)CC1 | 1 | -1 | -2 | . | -4
Cc1cccc(NC(=O)Nc2ccc(F)cc2)n1 | 2 | 1 | -1 | -1 | 7
Clc1nnc2c3ccccc3ccn12 | 1 | 1 | -1 | 0 | 1
Cc1nn(Cc2ccccc2)c(Cl)c1C(=O)NCCc1ccccc1 | 3.8* | 2 | 1 | 1 | 11*
Cc1ccc2nc(SCC(=O)N3CCN(C(=O)c4ccco4)CC3)[nH]c2c1 | -1 | 2 | 0 | 0 | 1

Screens (PubChem)
